Reference: the supplement of paper PMC12636033
± gives the standard deviation of the averaged measurements. Over roughly 33,000 sequences, “E-score (rank enrichment, -0.5 to 0.5)” has its median near -0.0028; the highest 2% begin near 0.23. Shown is part of a subset that was picked to be rich in the highest values.

Each sequence was assayed on 2Sb-muMax20 (muMax20 with two 1,3-bis(methyl)benzene Cys staples, A13C/A17C and Q88C/A92C, C-terminal Lys) (assay: PBM 8-mer E-score (E-score (rank enrichment, -0.5 to 0.5)); higher = stronger preferential binding).
Protocol: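 Protein binding microarray (universal PBM chip covering all 10-mers in fixed probe flanks) with chemically synthesized human Max(13-93) bHLH-LZ analogs (not full-length Max) bearing noncanonical residues (hArg, Tha, Aib, Nle at 65) and aromatic Cys staples. Read-out per 8-mer (and its reverse complement): E-score (rank-based enrichment, -0.5 to 0.5) and Z-score of median probe intensity.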

| Sequence | PBM 8-mer E-score |
| --- | --- |
| AGAGGCCC | -0.0713 ± 0.025 |
| GTCCATTA | 0.107 ± 0.015 |
| AGCGCAGA | -0.126 ± 0.074 |
| CGTCTGAG | -0.115 ± 0.054 |
| ATATCCTA | 0.0634 ± 0.0093 |
| CTGTAACA | -0.00643 ± 0.026 |
| ACACCCAC | 0.2 ± 0.028 |
| ACGTGAGC | 0.0717 ± 0.062 |
| ATGTCTGC | -0.0456 ± 0.036 |
| TCAGCCGA | -0.258 ± 0.094 |
| GAAGGAGA | 0.278 ± 0.031 |
| AAACACGT | 0.238 ± 0.0029 |
| AATCACAT | 0.245 ± 0.025 |
| CGGTCGGA | -0.196 ± 0.0063 |
| AAGTACGC | 0.0498 ± 0.026 |
| TTAACTAA | 0.241 ± 0.014 |
| AACATGCT | 0.0156 ± 0.11 |
| TAATAACA | 0.0232 ± 0.011 |
| GGCAATAC | -0.0237 ± 0.039 |
| AGCCATAA | 0.0405 ± 0.0087 |
| GACTACTA | 0.123 ± 0.086 |
| AAGCGCTT | 0.309 ± 0.011 |
| ACTATTAA | 0.176 ± 0.026 |
| CAATGGGA | 0.0389 ± 0.029 |
| TCCCCAAA | 0.372 ± 0.029 |

| Sequence | PBM 8-mer E-score |
| --- | --- |
| CATGTATA | 0.15 ± 0.062 |
| ATATATTA | 0.241 ± 0.036 |
| ATCAGCTA | 0.00813 ± 0.027 |
| AACCGTGC | -0.0303 ± 0.0035 |
| CCCTCACC | 0.0586 ± 0.062 |
| GCATACAA | 0.119 ± 0.0048 |
| AACCCTTC | 0.11 ± 0.054 |
| AATAGTGT | 0.1565 ± 0.001 |
| ATACAAAT | 0.148 ± 0.12 |
| AATGCAAG | 0.134 ± 0.016 |
| AATTAGTC | 0.0882 ± 0.024 |
| GGCTGTGA | -0.181 ± 0.072 |
| CGTCTAGA | -0.162 ± 0.029 |
| CGCCGCCC | -0.0329 ± 0.11 |
| AACCGGCC | -0.167 ± 0.021 |
| ACCCGCCG | 0.0869 ± 0.081 |
| AGTTGCTA | 0.0844 ± 0.05 |
| ATTGCTAA | -0.034 ± 0.043 |
| AGATCCAG | -0.0734 ± 0.013 |
| AATAAGTG | 0.17 ± 0.066 |
| CAACCTGA | -0.0727 ± 0.068 |
| ATAACTTC | 0.1632 ± 0.00065 |
| GCATGATA | 0.214 ± 0.029 |
| CAGTTTGA | -0.0513 ± 0.03 |
| CTGGTACA | 0.0235 ± 0.024 |

| Sequence | PBM 8-mer E-score |
| --- | --- |
| AGCGGTAA | -0.128 ± 0.0078 |
| ATCACGCA | -0.037 ± 0.094 |
| GCATAGTA | 0.234 ± 0.05 |
| TTATTGAA | 0.3 ± 0.015 |
| ATCGTAAG | 0.0321 ± 0.021 |
| CACAACAC | 0.219 ± 0.035 |
| CATACAGA | -0.0476 ± 0.0072 |
| AAGGCTAC | -0.168 ± 0.021 |
| ACGTGAAA | 0.238 ± 0.035 |
| GTTCCCCA | 0.0903 ± 0.0034 |
| CCAACACC | -0.11 ± 0.046 |
| AGAACACG | 0.104 ± 0.028 |
| CTAAAGCC | 0.0237 ± 0.016 |
| ATTACAGG | 0.286 ± 0.0044 |
| GATATTAC | 0.187 ± 0.088 |
| AGCTATTA | 0.251 ± 0.019 |
| CGAACATA | 0.233 ± 0.037 |
| ACGGAGAA | 0.18 ± 0.029 |
| CGATGGTA | -0.0858 ± 0.023 |
| GATTAGAA | 0.00142 ± 0.015 |
| AATTGTAG | 0.0147 ± 0.034 |
| CTGGTCCC | -0.186 ± 0.015 |
| ATATGGGG | 0.255 ± 0.0087 |
| ATTCATTG | 0.0825 ± 0.018 |
| GGTCAATA | 0.238 ± 0.015 |

| Sequence | PBM 8-mer E-score |
| --- | --- |
| ATTAGTTA | 0.233 ± 0.039 |
| TAGTATGA | 0.233 ± 0.017 |
| CAATAATC | 0.189 ± 0.047 |
| ATGAACTA | 0.27 ± 0.054 |
| AAGTTTAC | -0.0181 ± 0.035 |
| CGGATTTA | -0.0345 ± 0.005 |
| ACACGTTA | 0.08518 ± 0.00069 |
| TAATATTA | 0.35 ± 0.0053 |
| ATTGGGGC | 0.284 ± 0.0076 |
| AGGGCGGC | -0.161 ± 0.057 |
| TAATGCTA | 0.231 ± 0.044 |
| ACTCCGAC | -0.182 ± 0.046 |
| ACTTAGAA | -0.02 ± 0.04 |
| AAAATTTC | 0.0563 ± 0.036 |
| CTGTCATC | 0.0122 ± 0.062 |
| TGCCCCCA | 0.0887 ± 0.0026 |
| AAGGGGCT | 0.276 ± 0.0072 |
| CATATATG | 0.305 ± 0.007 |
| CGCTCGAG | 0.136 ± 0.036 |
| CAACCCTA | 0.019 ± 0.059 |
| AATTGGGT | 0.2396 ± 0.0021 |
| AAACACGC | 0.0985 ± 0.012 |
| GCGATCGC | 0.261 ± 0.0046 |
| CGTGTTCC | -0.101 ± 0.093 |
| CACGCGTA | 0.199 ± 0.021 |

| Sequence | PBM 8-mer E-score |
| --- | --- |
| AAGCTAGG | -0.00121 ± 0.038 |
| AGTATATG | 0.153 ± 0.051 |
| CGAAATTA | -0.0924 ± 0.033 |
| CGACGGAA | -0.109 ± 0.041 |
| ATCGTCCG | -0.149 ± 0.027 |
| CCTACAAG | -0.0983 ± 0.063 |
| ATAACACA | 0.236 ± 0.023 |
| CCCCCACA | -0.26 ± 0.052 |
| ACTACGTC | 0.0847 ± 0.0011 |
| AATGGGGA | 0.143 ± 0.0043 |
| GCAGGAAA | 0.00101 ± 0.013 |
| CCAAAACG | -0.0328 ± 0.043 |
| AAACGTTT | 0.171 ± 0.011 |
| AAAACTAA | 0.132 ± 0.019 |
| ACCACGTG | 0.432 ± 0.025 |
| AAACAAAC | 0.0967 ± 0.0062 |
| AGACCCCA | 0.283 ± 0.011 |
| GTCGCGGA | -0.206 ± 0.07 |
| ATTAATAC | 0.241 ± 0.012 |
| CCCTACGC | 0.0539 ± 0.023 |
| ACGGTGAG | -0.0622 ± 0.023 |
| CCCCCCAC | -0.238 ± 0.085 |
| GGGCGGGA | 0.3 ± 0.018 |
| GCGTACCA | -0.0976 ± 0.0064 |
| AACCACGC | -0.0289 ± 0.036 |

| Sequence | PBM 8-mer E-score |
| --- | --- |
| AGCCCCGG | -0.0543 ± 0.054 |
| ACTTGCGA | 0.141 ± 0.053 |
| ACGAGCAA | 0.00429 ± 0.043 |
| CACTTGAC | -0.0462 ± 0.076 |
| AGTCGAAG | 0.0391 ± 0.095 |
| AGGCGGGA | 0.08088 ± 0.00027 |
| TCCGAGCA | -0.1624 ± 0.00048 |
| AATAGCAG | -0.0835 ± 0.028 |
| CACGTGAG | 0.186 ± 0.016 |
| GACTGTCC | -0.111 ± 0.073 |
| ATAAAAAT | 0.136 ± 0.028 |
| ACCCCACT | 0.293 ± 0.044 |
| CCTCAGCC | -0.0948 ± 0.096 |
| CTATTACA | 0.14 ± 0.041 |
| AACGTGCA | 0.0984 ± 0.068 |
| ATAGCGAA | 0.0983 ± 0.034 |
| GGAGAGAA | -0.0248 ± 0.093 |
| AAGCCGTG | -0.228 ± 0.057 |
| ACACGTAG | 0.0467 ± 0.016 |
| AGTACGTA | 0.183 ± 0.018 |
| GCTGTCGA | -0.165 ± 0.0033 |
| AATCCTGT | 0.0436 ± 0.00074 |
| GGCTCGGA | -0.242 ± 0.019 |
| ACACACAA | 0.0979 ± 0.013 |
| CAGTATCC | 0.0515 ± 0.025 |

| Sequence | PBM 8-mer E-score |
| --- | --- |
| ATATGAAC | 0.111 ± 0.0082 |
| GAAAATTA | 0.2425 ± 0.002 |
| AGCCCACC | -0.043 ± 0.018 |
| AACGTGGT | 0.224 ± 0.05 |
| ATATCATA | 0.239 ± 0.055 |
| CGAACCGA | -0.228 ± 0.013 |
| ATTCCCCC | -0.0763 ± 0.046 |
| TCATACAA | 0.235 ± 0.035 |
| CACTCCGG | -0.0338 ± 0.0072 |
| GTCGTTAA | -0.133 ± 0.028 |
| ATTGAAGG | 6e-05 ± 0.019 |
| ATATCACA | 0.112 ± 0.039 |
| ACAACACC | 0.257 ± 0.014 |
| ATGAAATG | 0.277 ± 0.066 |
| ACCCCGAT | 0.136 ± 0.042 |
| CGCGCGCG | -0.0393 ± 0.0083 |
| ATAAAGCA | 0.261 ± 0.077 |
| CTAAGTTA | 0.0294 ± 0.017 |
| GATGAAAC | 0.0586 ± 0.022 |
| ACGCGGTC | -0.0575 ± 0.016 |
| TAGCAATA | -0.02 ± 0.012 |
| ATATCGAA | 0.0967 ± 0.018 |
| CCTCCCGA | -0.19 ± 0.041 |
| ATCAGAAT | -0.0334 ± 0.0022 |
